This passage reports composite z-score and z-score results from PubChem BioAssay.

In experiment [1] the test system is Human papillomavirus type 1a protein E7 (residues 44-93). The experiment in a line: small molecules binding HPV E7 44-93 – biochemical, small-molecule microarray, residues 44-93, 635 nm fluorescence, primary screen (AID 1108).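 Note: E7 fragment applied at 1 µg/mL in TBST for 1 h at 4 C; score combines spot fluorescence with its signal to noise ratio.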 The conditions noted are these: fluorescence 635 nm, higher = more signal.
Experiment [2] is described as follows: hepatitis C replication reporter changes, two-sided – Huh7 cells, luciferase reporter, HCV replication inhibitor project, primary screen (AID 1109).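 Note: huh7 hepatoma cells harbouring a luciferase neomycin HCV replicon reporter; luciferase luminescence as measure of HCV replicon replication; test concentration not given here.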 Particulars: Huh7 HCV replicon luciferase reporter, 48 h; higher = more signal. (In general: In a reporter assay the amount or activity of a reporter protein is the signal.)
Experiment [3] concerns the target Left-right determination factor 2 (Homo sapiens) (UniProt O00292). The experiment in a line: small molecules binding LEFTY2 protein – biochemical, small-molecule microarray, 635 nm fluorescence scan, primary screen (AID 1110). Particulars: higher = more signal.
Experiment [4] deals with Calmodulin-1 (Homo sapiens) (UniProt P0DP23). As to the kind of experiment: small molecules binding calmodulin-1 with EGTA – biochemical, small-molecule microarray, Cy5-labelled CALM1, profiling panel (AID 1111).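 Note: labelled calmodulin applied in Tris saline Tween buffer holding calcium plus EGTA and DTT.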 Particulars: Cy5-CALM1 binding fluorescence, higher = more signal.
Experiment [5] shares this target. The experiment in a line: small molecules binding Ca-loaded calmodulin-1 – biochemical, small-molecule microarray, Cy5-labelled CALM1, plus calcium, artefact control for SMM control-protein annotation, profiling panel (AID 1112).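 Note: score merges spot fluorescence with signal to noise from triplicate slides.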 The conditions noted are these: Cy5-CALM1 binding fluorescence, higher = more signal.
Experiment [6] in a line: probe aWnt5a binding to arrayed compounds – biochemical, biotinylated probe, 635/667 nm fluorescence, primary screen (AID 1113).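 Note: score merges 667 nm fluorescence intensity with signal-to-noise per printed feature.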 The conditions noted are these: small-molecule microarray, higher = more signal.
Experiment [7] can be described thus: probe aShh binding to arrayed compounds – biochemical, biotinylated probe, 635/667 nm fluorescence, primary screen (AID 1114).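 Note: probe is biotin-labelled aShh protein from a stem cell growth factor screen; measures binding of labelled protein to compounds printed on the slide; score merges feature fluorescence at 667 nm with signal-to-noise.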 The conditions noted are these: small-molecule microarray, higher = more signal.
Experiment [8] can be described thus: probe aNog binding to arrayed compounds – biochemical, biotinylated probe, 635/667 nm fluorescence, primary screen (AID 1115).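 Note: probe is biotinylated aNog protein used at 0.15 µg/mL for 1 h at 4 C; z-score combines 667 nm fluorescence of each spot with its signal to noise.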 Particulars: small-molecule microarray, higher = more signal.
Experiment [9] addresses Torsin-1A-interacting protein 1 (Homo sapiens) (UniProt Q5JTV8). The experiment in a line: compound microarray binding of lysate hLAP1 – cell lysate, small-molecule microarray, COS7 lysate, 635/667 nm fluorescence, primary screen (AID 1116). The conditions noted are these: 635 nm fluorescence, higher = more signal.
In experiment [10] the target is Alpha-bungarotoxin (Bungarus multicinctus) (UniProt P60615). The experiment in a line: compounds binding labelled alpha-BTX control protein – biochemical, small-molecule microarray, Alexa647 label, 635/667 nm fluorescence, artefact control for SMM control protein annotation, profiling panel (AID 1117). Particulars: alpha-BTX-A647 binding fluorescence, higher = more signal.
Chain of Alpha-bungarotoxin (Bungarus multicinctus) (P60615 whole entry, looked up): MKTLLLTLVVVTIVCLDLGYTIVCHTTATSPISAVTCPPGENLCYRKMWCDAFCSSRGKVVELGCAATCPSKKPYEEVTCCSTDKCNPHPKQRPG

Chain of Torsin-1A-interacting protein 1 (Homo sapiens) (Q5JTV8 whole entry, looked up): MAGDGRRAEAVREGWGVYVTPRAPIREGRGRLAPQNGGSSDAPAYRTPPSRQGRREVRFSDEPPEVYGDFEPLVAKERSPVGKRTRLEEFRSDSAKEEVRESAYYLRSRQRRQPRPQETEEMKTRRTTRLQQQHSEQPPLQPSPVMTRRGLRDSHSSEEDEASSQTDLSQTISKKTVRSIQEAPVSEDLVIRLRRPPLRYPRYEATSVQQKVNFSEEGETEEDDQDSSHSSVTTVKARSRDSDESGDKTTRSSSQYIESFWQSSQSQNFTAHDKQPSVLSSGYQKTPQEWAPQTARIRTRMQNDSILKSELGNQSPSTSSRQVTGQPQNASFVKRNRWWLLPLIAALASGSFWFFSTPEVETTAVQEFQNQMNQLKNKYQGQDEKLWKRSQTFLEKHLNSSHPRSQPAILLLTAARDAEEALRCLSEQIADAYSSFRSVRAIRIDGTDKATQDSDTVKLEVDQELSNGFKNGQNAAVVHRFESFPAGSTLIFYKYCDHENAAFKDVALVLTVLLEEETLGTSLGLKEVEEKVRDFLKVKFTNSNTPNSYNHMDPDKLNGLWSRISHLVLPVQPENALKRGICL
Chain of Left-right determination factor 2 (Homo sapiens) (O00292 whole entry, looked up): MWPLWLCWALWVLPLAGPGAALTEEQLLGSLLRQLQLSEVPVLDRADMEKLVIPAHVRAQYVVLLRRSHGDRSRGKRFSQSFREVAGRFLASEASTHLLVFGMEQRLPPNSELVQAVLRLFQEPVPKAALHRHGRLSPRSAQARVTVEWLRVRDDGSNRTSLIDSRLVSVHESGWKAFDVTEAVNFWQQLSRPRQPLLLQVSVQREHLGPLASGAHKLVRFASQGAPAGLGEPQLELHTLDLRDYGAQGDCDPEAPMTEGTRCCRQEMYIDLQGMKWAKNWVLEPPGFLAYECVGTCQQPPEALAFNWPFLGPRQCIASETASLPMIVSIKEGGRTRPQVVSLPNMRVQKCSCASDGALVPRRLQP

As to `COc1ccc(CCNC(=O)[C@@H]2c3ccccc3C(=O)N(Cc3cc(F)cc(C(F)(F)F)c3)[C@H]2c2ccc(CO)cc2)cc1`, the composite z-score is 0.45 in experiment [1]; 0.262 in [3]; 1.05 in [4]; 0.197 in experiment [5]; 0.0438 in [6]; -0.314 in experiment [7]. Also, the composite z-score in [8] is 1.86; in [9], 1.59; in experiment [10], 0.715. Further, the z-score in experiment [2] is -0.989.
`CN1C(=O)C2CC=C(C3=CCO[C@@H]3[C@H]3CCCN3S(=O)(=O)c3ccccc3[N+](=O)[O-])CC2C1=O` (stereo not given in full): the composite z-score in experiment [1] was -0.351; in experiment [3], -0.377; in [4], -0.194; in experiment [5], -0.0107; in experiment [6], -0.242; in experiment [7], -0.2. The composite z-score in [8] was -0.0116; in [9], 0.0183; in experiment [10], 0.0302. Moreover, the z-score in experiment [2] is -0.0844.
Consider `COC(=O)[C@@]1(Cc2ccc(F)cc2)[C@H]2c3cc(C(=O)N(C)C)n(Cc4ccsc4Br)c3C[C@H]2CN1C(=O)c1ccccc1`, for which the composite z-score in experiment [1] was -0.468; in experiment [3], 0.648; in experiment [4] it was 2.16; in experiment [5], 0.981; in experiment [6] it was 1.37; in [7], 2.15. For the same compound, the composite z-score in experiment [8] was -0.0209; in experiment [9] it was 1.53; in [10] it was 0.427. In experiment [2], this compound registered a z-score of -0.787.
As to `CC[C@@H](O[Si](C#C[Si](C(C)C)(C(C)C)C(C)C)(C(C)C)C(C)C)c1cn([C@H](CO)Cc2ccccc2)nn1`, the composite z-score was 1.02 in experiment [1]; 0.498 in experiment [3]; 0.229 in experiment [4]; -0.24 in experiment [5]; -0.148 in [6]; -0.0769 in [7]. Moreover, the composite z-score in experiment [8] worked out at 0.184; in experiment [9], 0.739; in experiment [10], 0.167. This compound yielded a z-score in experiment [2] of -0.126.
As for `CC(C)N1C(=O)[C@@]2(Cc3ccccc31)c1ccccc1C(=O)N(Cc1ccccc1)[C@H]2c1ccc(CO)cc1`, the composite z-score in [1] was 0.256; in [3], 0.159; in experiment [4], -0.439; in experiment [5], -0.445; in [6], -0.124; in experiment [7] it was -0.64. For the same compound, the composite z-score in experiment [8] is -0.218; in experiment [9], 0.0896; in experiment [10] it was 0.648. The compound further registered a z-score in experiment [2] of -0.656.
For `CO[C@H]1O[C@H](CO)[C@@H](OC(=O)Nc2ccccc2)[C@@H]2OC(=O)[C@@H](Cc3ccccc3)C/C=C/C[C@H](Cc3ccccc3)C(=O)O[C@@H]12`, the composite z-score in experiment [1] was 0.779; in [3], -0.152; in experiment [4], -0.0442; in [5] it was -0.845; in experiment [6], -0.0721; in experiment [7] it was -0.154. In addition, the composite z-score in experiment [8] is -0.125; in experiment [9], 0.235; in [10], 0.224. The z-score in [2] was -0.897.
As for `CC(C)C(=C=CC[C@H](O)c1cccc(OCCO)c1)C[C@H](O)c1ccccn1`, the composite z-score is 0.106 in experiment [1]; -0.256 in [3]; -0.356 in [4]; -0.78 in [5]; -0.096 in experiment [6]; -0.289 in experiment [7]. In addition, the composite z-score in experiment [8] was -0.147; in experiment [9], -0.334; in experiment [10], -0.579. Besides, in experiment [2], the z-score was -0.423.
Take `C[C@]1(C(=O)NCC(F)(F)F)c2ccccc2C(=O)N(Cc2cc(C(F)(F)F)cc(C(F)(F)F)c2)[C@H]1c1ccc(CO)cc1`: the composite z-score is 0.454 in [1]; -0.544 in experiment [3]; -0.136 in experiment [4]; 0.331 in [5]; -0.0346 in [6]; -0.0146 in experiment [7]. Further, the composite z-score worked out at 0.231 in experiment [8], 0.173 in experiment [9] and 0.342 in experiment [10]. The z-score in [2] was -0.1.
In the case of `COc1ccc(C(=O)Nc2ccc(CN3C(=O)[C@]4(O[C@H](CC(=O)N(CCO)Cc5ccccc5)[C@@H]([Si](C)(C)c5ccc(OC)cc5)[C@@H]4C)c4ccccc43)cc2)cc1`, the composite z-score in experiment [1] is 1.37; in experiment [3] it was 0.803; in experiment [4] it was -0.0162; in experiment [5] it was -0.46; in [6] it was 0.0354; in experiment [7], 0.108. In addition, the composite z-score in [8] stood at 0.0326; in experiment [9], 0.811; in [10], 0.543. Besides, the z-score in [2] was -3.71.
With `C=CCNC(=O)[C@@H]1[C@H]2C(=O)O[C@H](c3ccccc3)[C@H](c3ccccc3)N2[C@H](c2ccc(O)cc2)[C@@]12C(=O)N(C(=O)OCCOC)c1ccc(C#CCC(C(=O)OC)C(=O)OC)cc12`, the composite z-score in [1] is 1.39; in [3] it was 0.434; in experiment [4], 0.635; in experiment [5], 0.0394; in experiment [6] it was -0.001; in experiment [7] it was 0.151. The composite z-score in experiment [8] was -0.1; in experiment [9], 1.42; in [10], 1.11. The z-score in experiment [2] is -0.598.
With `COCCOC(=O)N1C(=O)[C@@]2(c3cc(C#CCC(C(=O)OC)C(=O)OC)ccc31)[C@H](C(N)=O)[C@H]1C(=O)O[C@H](c3ccccc3)[C@H](c3ccccc3)N1[C@@H]2c1ccccc1OCCO`, the composite z-score is 1.31 in experiment [1]; 0.584 in experiment [3]; 1.44 in [4]; 0.308 in [5]; 0.0297 in experiment [6]; -0.182 in experiment [7]. Also, the composite z-score in experiment [8] was -0.263; in experiment [9], 0.146; in [10], 0.899. In experiment [2], this compound yielded a z-score of -3.36.
Consider `COc1ccc(NN2C(C(O)c3ccc(F)cc3)C=CC3C(=O)N(C4CCCCC4)C(=O)C32)cc1` (stereo not given), for which the composite z-score in experiment [1] was determined as 1.44; in experiment [3], 0.14; in experiment [4], 1.08; in [5], 0.722; in experiment [6], 0.0919; in experiment [7], 0.108. Further, the composite z-score in experiment [8] came out at 1.03; in experiment [9], 0.297; in experiment [10], 1.37. The compound also yielded a z-score in experiment [2] of -0.502.
